MITF inh: MITF inhibitors, primary screen, biochemical, AlphaScreen, human; inhibition, % at 2.6 µM; AlphaScreen MITF homodimerization, bead proximity signal; actives 0.91% (n = 650,000); Microphthalmia-associated transcription factor (Homo sapiens), O75030; in the data active = inhibition above about 50%;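 also: 0% = vehicle wells with protein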
GPR151 activ: activators of human GPR151, primary screen, cell-based, PathHunter beta-arrestin, luminescence; PathHunter beta-arrestin GPR151 cells; actives 1% (n = 650,000); activation, % at 11.2 µM; in the data active = activation above about 4.9%;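 also: 0% = median of compound wells and 100% = cells with positive control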
Target sequence (Q8TDV0 whole entry, looked up): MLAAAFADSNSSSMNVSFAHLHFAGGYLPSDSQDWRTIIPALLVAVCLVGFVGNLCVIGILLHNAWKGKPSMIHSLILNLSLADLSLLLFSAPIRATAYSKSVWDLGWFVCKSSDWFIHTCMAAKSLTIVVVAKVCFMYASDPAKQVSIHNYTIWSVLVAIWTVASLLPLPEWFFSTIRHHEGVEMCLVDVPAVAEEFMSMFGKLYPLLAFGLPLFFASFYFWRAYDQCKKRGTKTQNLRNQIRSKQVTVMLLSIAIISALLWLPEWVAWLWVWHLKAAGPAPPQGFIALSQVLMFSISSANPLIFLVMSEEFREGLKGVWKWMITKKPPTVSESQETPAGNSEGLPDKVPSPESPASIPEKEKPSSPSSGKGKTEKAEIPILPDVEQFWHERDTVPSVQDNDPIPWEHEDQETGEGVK
FBW7 activator: FBW7 E3 ligase activators, primary screen, biochemical, AlphaScreen, human | AlphaScreen FBW7–phospho-cyclin E peptide binding, activator screen | normalized activity (activation), % at 26.1 µM | actives 0.13% (n = 650,000) | AID 1259310, 2017; in the data active = normalized activity above about 1.9%;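 also: purified mutant Fbw7 with reduced substrate affinity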
TEAD-YAP inh: TEAD-YAP interaction inhibition, primary screen, TEAD-YAP interaction inhibitor project, luminescence, HEK-TIYL cells; TEAD-Gal4/YAP UAS-luciferase luminescence; inhibition, % at 9.12 µM; actives 1.4% (n = 640,000); in the data active = inhibition above about 32%;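 also: 0% = median of test compound wells and 100% = reference inhibitor wells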
* hit, by the source's call. Only some compounds are listed: those with a hit (about 3.4% of all), similar ones and a draw of the others.

How did O=C(NCc1cccs1)C1CCN(C(=O)Nc2ccc(Cl)cc2)CC1 do in these assays?
MITF inh: 14; GPR151 activ: 0; FBW7 activator: 2.4*; TEAD-YAP inh: -17

How did Cc1cccc(-n2nnnc2Sc2ccc([N+](=O)[O-])c3cnccc23)c1 do in these assays?
MITF inh: 6; GPR151 activ: 3; FBW7 activator: 0; TEAD-YAP inh: 46*

Results for Cc1cc(N/N=C\c2ccccc2)nc(-c2ccccc2O)n1 ?
MITF inh: 6; GPR151 activ: 0; FBW7 activator: 0; TEAD-YAP inh: 15

How did Cc1cc(C(=O)N2CCN(Cc3ccccc3)CC2)on1 do in these assays?
MITF inh: 16; GPR151 activ: 0; FBW7 activator: 1.9*; TEAD-YAP inh: -3

What do the screens show for `C=CCNC(=O)c1sc2nc(C)cc(C)c2c1N`?
MITF inh: 3; GPR151 activ: 1; FBW7 activator: 0; TEAD-YAP inh: -22

How did CN(CCc1ccccn1)C1CC(=O)N(c2ccccc2)C1=O (stereo not given) do in these assays?
MITF inh: -19; GPR151 activ: -1; FBW7 activator: 0; TEAD-YAP inh: -10

Results for CCN1CCC(NCc2cc(OC)c(OC)c(OC)c2)CC1 ?
MITF inh: -4; GPR151 activ: 0; FBW7 activator: 0; TEAD-YAP inh: 6

What do the screens show for `Nc1c(C(=O)Nc2ccc(F)cc2)sc2nc3c(cc12)CCC3`?
MITF inh: 10; GPR151 activ: 0; FBW7 activator: 1; TEAD-YAP inh: -58

Results for COc1ccc(CCNc2cc(-c3ccc(OC)nc3)nc(N)n2)cc1 ?
MITF inh: 0; GPR151 activ: -1; FBW7 activator: 0; TEAD-YAP inh: 51*

How did CC(=O)Nc1ccc(Nc2cc(C)nc(N3CCN(c4ccccn4)CC3)n2)cc1 do in these assays?
MITF inh: 5; GPR151 activ: -1; FBW7 activator: 0; TEAD-YAP inh: 9

What do the screens show for `CC(C)(C)c1ccc(OCCSc2nc3ccccc3n2CC(N)=O)cc1`?
MITF inh: -2; GPR151 activ: 0; FBW7 activator: 0; TEAD-YAP inh: 48*

Results for CN(C)c1ccc(C(=O)Nc2cc(C(N)=O)c(Cl)cc2Cl)cc1 ?
MITF inh: -6; GPR151 activ: -1; FBW7 activator: 0; TEAD-YAP inh: -8

What do the screens show for `CC1CCCN(C2=NC(=O)/C(=C/c3ccc(O)cc3)S2)C1` (stereo not given)?
MITF inh: 11; GPR151 activ: -1; FBW7 activator: 0; TEAD-YAP inh: 49*

How did Cc1cc(C)c2cc(C#N)c(N3CCCN(C(=O)CCC(=O)O)CC3)nc2c1 do in these assays?
MITF inh: 6; GPR151 activ: 1; FBW7 activator: 0; TEAD-YAP inh: -7

How did Cc1ccc(NC(=O)CN2C(=O)C(C)(C)Oc3ccc(C(=O)Nc4ccccc4)cc32)cc1 do in these assays?
MITF inh: 11; GPR151 activ: 1; FBW7 activator: 0; TEAD-YAP inh: 4

How did O=S(=O)(NCc1cccs1)c1ccc(Cc2ccc(S(=O)(=O)NCc3cccs3)cc2)cc1 do in these assays?
MITF inh: 7; GPR151 activ: 1; FBW7 activator: 0; TEAD-YAP inh: 34*

How did CC(=O)c1cn(CC(=O)Nc2cccc(C)c2C)c2ccccc12 do in these assays?
MITF inh: -2; GPR151 activ: 0; FBW7 activator: 0; TEAD-YAP inh: 40*

Results for O=S(=O)(O)CCc1cc[n+](CC(O)CCl)cc1 (stereo not given) ?
MITF inh: 4; GPR151 activ: -1; FBW7 activator: 2.4*; TEAD-YAP inh: 17

What do the screens show for `Cc1cccc2sc(NC(=O)CSc3nnnn3-c3ccccc3)nc12`?
MITF inh: 16; GPR151 activ: -2; FBW7 activator: 2.0*; TEAD-YAP inh: 9

How did Cc1nonc1C(=O)NCC1Cc2c(F)ccc(-c3ccc(C(=O)C4CC4)cc3)c2O1 (stereo not given) do in these assays?
MITF inh: -14; GPR151 activ: -1; FBW7 activator: 0; TEAD-YAP inh: 63*

How did NC(=O)c1ccc(-c2nc(NCCc3ccc(O)cc3)c3ncn(-c4ccccc4)c3n2)cc1 do in these assays?
MITF inh: -4; GPR151 activ: -1; FBW7 activator: 0; TEAD-YAP inh: 66*

Results for c1ccc(-c2nc(NC3CCCCC3)cc(-c3ccncc3)n2)nc1 ?
MITF inh: 1; GPR151 activ: -1; FBW7 activator: -1; TEAD-YAP inh: 36*

Results for CC(C)(C)c1ccc(C(=O)Nc2ccccc2C(N)=O)cc1 ?
MITF inh: 17; GPR151 activ: -4; FBW7 activator: 2.1*; TEAD-YAP inh: 56*

What do the screens show for `CCOc1ccc2nc(NC(=O)CCCC(=O)O)sc2c1`?
MITF inh: -12; GPR151 activ: -1; FBW7 activator: 0; TEAD-YAP inh: 13

What do the screens show for `CCOC(=O)c1c(NC(=O)Cc2ccccc2)sc2c1CCN(C(=O)OCC)C2`?
MITF inh: -4; GPR151 activ: 0; FBW7 activator: 5.2*; TEAD-YAP inh: 2

What do the screens show for `CNC(=O)c1cc(F)ccc1Nc1cc(Nc2ccc3c(c2)NC(=O)C3)ncc1C(F)(F)F`?
MITF inh: 7; GPR151 activ: 0; FBW7 activator: 0; TEAD-YAP inh: 39*

Results for CCOC(=O)N1CCN(Cc2ccc(OC)c(Br)c2)CC1 ?
MITF inh: 2; GPR151 activ: -1; FBW7 activator: 0; TEAD-YAP inh: -5

Results for N#C/C(=C\C=C\c1ccc([N+](=O)[O-])o1)c1nc2ccccc2[nH]1 ?
MITF inh: 43; GPR151 activ: -1; FBW7 activator: 0; TEAD-YAP inh: 59*

Results for COc1ccc(N(CC(=O)NC(C)(C)C)S(=O)(=O)c2ccc(C)cc2)cc1 ?
MITF inh: 22; GPR151 activ: -1; FBW7 activator: 0; TEAD-YAP inh: 2

How did COCCOC(=O)c1[nH]c2c(c1C)C(=O)CC(c1cc(OC)ccc1OC)C2 (stereo not given) do in these assays?
MITF inh: -2; GPR151 activ: 1; FBW7 activator: 0; TEAD-YAP inh: 44*

What do the screens show for `CCOc1ccc(C2Oc3c(cccc3OC)C=C2[N+](=O)[O-])cc1OCC` (stereo not given)?
MITF inh: 11; GPR151 activ: -1; FBW7 activator: 0; TEAD-YAP inh: 21

How did C[n+]1ccccc1/C=C\c1ccccc1O do in these assays?
MITF inh: 3; GPR151 activ: 0; FBW7 activator: 0; TEAD-YAP inh: 3

Results for COc1ccc(-n2c(=O)[nH]c3nc(-c4ccc(C(=O)N5CCN(C)CC5)cc4)cnc32)cc1 ?
MITF inh: 13; GPR151 activ: -1; FBW7 activator: 0; TEAD-YAP inh: 0

What do the screens show for `COc1cc(CN2CCN(Cc3cccc(OC)c3OC)CC2)cc(OC)c1`?
MITF inh: 27; GPR151 activ: 0; FBW7 activator: -1; TEAD-YAP inh: 2

What do the screens show for `O=C(Nc1ccc2c(c1)CN(C(=O)C1CCOCC1)CC2)c1ccccc1Cl`?
MITF inh: -2; GPR151 activ: 1; FBW7 activator: 0; TEAD-YAP inh: 34*
